# High-throughput results from PubChem.
# HCMV inh: inhibitors of human cytomegalovirus | HFF cells, HCMV-luciferase reporter, 72 h; active compounds read low | activity change, negative = inhibition, % at 57.5 µM | 4.5% of 410,000 active; in the data active = activity change below about -60%; inconclusive = no clear call, values can overlap the other calls; inactive = above about -39%
#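 After 16 h attachment at 37C, HFF cells received test compound and HCMV-luciferase (1 PFU/cell); reporter luminescence read 72 h later, data normalized against buffer-only and known inhibitor Salinomycin.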
# VACV Venus inh: inhibitors of vaccinia virus (Venus reporter). Vaccinia virus Venus reporter expression, fluorescence. Potency, µM (titrated, usually from 36.5 µM), inactives show top-dose activity change, negative = inhibition, most hits filed as inhibitors. 0.46% of 330,000 active. AID 720580; calls by dose curve; tested in A549 cells; note: potency is the fitted concentration of half-maximal effect; nearly all actives have a fitted effect of over 30% in size
# FMDV inh: antivirals against foot and mouth disease virus | FMDV antiviral cell-based qHTS | Potency, µM (highest dose often 57.9 µM), for the others: at the highest dose activity change, negative = inhibition, hits mostly inhibitors | 1.2% of 410,000 active; calls by dose curve; tested in HEK293T cells; note: read-out not given here; potency is the fitted concentration of half-maximal effect; nearly all actives have a fitted effect of over 45% in size
# VACV mCherry inh: inhibitors of vaccinia virus infection (mCherry reporter signal). Vaccinia virus mCherry reporter infection, fluorescence. Potency, µM (doses to about 36.5 µM), inactives show at the highest dose activity change, negative = inhibition, hits mostly inhibitors. 0.63% of 310,000 active. AID 720579; calls by dose curve; tested in A549 cells; note: potency is the fitted concentration of half-maximal effect; nearly all actives have a fitted effect of over 35% in size
# HCV inh: blocks hepatitis C virus. Potency, µM (titrated, usually from 41.8 µM), inactives show at the top dose activity change, negative = inhibition, hits mostly inhibitors. 3.4% of 340,000 active. Huh7.5.1 HCVcc-Cre infection, luciferase reporter, 44 h; note: potency is the fitted concentration of half-maximal effect
#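 Luciferase read-out (15 sec integration) after a 15 min room-temperature substrate step quantifies HCVcc-Cre infection. Cells, 1,000 per well, had compound added 4 h post-plating, then virus at ~0.5 moi, and were cultured 44 h.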
# Giardia FBPA inh: blocks Giardia fructose-bisphosphate aldolase activity | purified Giardia FBPA | Potency, µM (titrated, usually from 59.6 µM), for the others: at the top dose activity, negative = inhibition, most hits filed as inhibitors | 0.71% of 290,000 active; note: potency is the fitted concentration of half-maximal effect; nearly all actives have a fitted effect of over 55% in size
# Target sequence (A8B2U2 whole entry, looked up): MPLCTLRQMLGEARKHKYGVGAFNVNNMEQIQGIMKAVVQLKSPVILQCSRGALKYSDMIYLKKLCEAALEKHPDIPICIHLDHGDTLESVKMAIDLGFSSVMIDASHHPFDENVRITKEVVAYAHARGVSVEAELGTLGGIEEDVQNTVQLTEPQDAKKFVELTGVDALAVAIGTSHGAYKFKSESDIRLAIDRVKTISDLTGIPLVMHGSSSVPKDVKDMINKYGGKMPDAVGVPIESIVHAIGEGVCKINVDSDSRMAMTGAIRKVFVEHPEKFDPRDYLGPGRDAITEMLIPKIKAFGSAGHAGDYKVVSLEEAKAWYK
#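 40 nM FBPA preincubated 10 min at RT with compound (up to 57.5 uM final), then substrate plus GAPDH/TPI/NAD/arsenate coupling and diaphorase/resazurin added. Fluorescence read after 20 min at RT, 525/598 nm.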
# * = called active by the depositor; i = inactive; u = inconclusive; x = no result given; [ ] = dose if it differs, or a comment. Sampled rows, rich in hits. Any-hit rate of the full collection: about 7.5%. Unless noted, calls come from the whole dose curve; as a rule, active = well fitted curve in the direction sought with a large enough effect; inconclusive = small, poorly fitted or top-dose-only effect, or another doubt; inactive = no such curve, though single readings can be large; an effect the other way counts as inactive or inconclusive. % is set by controls: 0 for no effect and ±100 for the full control effect.
SMILES,HCMV inh,VACV Venus inh,FMDV inh,VACV mCherry inh,HCV inh,Giardia FBPA inh
Oc1ccc(NCc2ccccc2OCc2ccccc2F)cc1,u,7%,u,-2%,-23%,13µM*
Cc1nc(SCC(=O)Nc2ccc(F)cc2)c(C#N)c(C)c1CC(=O)c1ccc(Br)cc1,-14,-22%,-16%,x,13%,10%
CC[C@H](C)[C@H](NC(=O)[C@H](Cc1ccccc1)NC(=O)[C@H](C)NC(=O)[C@H](CC(=O)O)NC(=O)[C@H](CCCCN)NC(=O)[C@H](CO)NC(=O)[C@@H]1CCCN1C(=O)[C@@H]1CCC(=O)N1)C(=O)NCC(=O)N[C@@H](CC(C)C)C(=O)N[C@@H](CCSC)C(N)=O,x,x,x,x,x,2%
CCCCNc1ncnc2c1cnn2-c1ccccc1,104,u,1%,x,u,-15%
COCCn1c(=NC(=O)c2ccc(S(=O)(=O)N3CCOCC3)cc2)sc2cc(S(N)(=O)=O)ccc21,6,-24%,-17%,-15%,u,4%
CCS(=O)(=O)c1ncc(Cl)c(C(=O)Nc2ccccc2)n1,-103*,u,u,u,x,x
CC1CC[C@@]2(OC1)OC1C(O)C3C4CC[C@H]5CC(O[C@@H]6O[C@@H](CO)[C@H](OC7OC(CO)C(O)C(OC8OCC(O)C(O)[C@H]8O)[C@@H]7O[C@@H]7OC(CO)[C@H](O)[C@@H](O[C@@H]8OC(CO)C(O)C(O)C8O)C7O)C(O)C6O)C(O)C[C@]5(C)C4CC[C@]3(C)C1C2C (some centres undefined),x,8.9µM*,35µM*,7.9µM*,x,11%
COc1ccc(C2=Nn3c(nnc3-c3ccccc3OC)SC2)cc1OC1CCOC1 (centres undefined),-90*,x,-25%,x,x,x
O=C(Nc1ccc(CN2CCOCC2)cc1)c1ccc(Cl)cc1Cl,-38,x,-11%,x,10µM*,12%
O=C1C=C(N2CCN(C(=O)c3ccccc3)CC2)C2(CCCCC2)O1,-77*,-4%,-17%,-2%,0%,2%
OC(COCc1ccc(Cl)cc1)CN1CCCCC1 (centres undefined),5,x,-17%,x,-23%,x
CC(C)(C)OC(=O)N(Cc1ccccc1)Cc1ccccc1OCc1ccc(NC(=O)C2CCC2)cc1,-90*,-10%,-28%,u,u,x
O=C(Nc1ccc2oc(=O)ccc2c1)c1ccc(-c2cccc([N+](=O)[O-])c2)o1,-39,-13%[7.34 µM],32µM*,i[7.34 µM],8.9µM*,18%
O=C1C2C3C=CC(C3)C2C(=O)N1c1ccc(Cc2ccncc2)cc1 (centres undefined),-67*,-25%,-24%,-3%,-28%,4%
COCc1ccc(C(=O)N2CCCC(CNC(=O)c3ccc(F)cc3)C2)o1 (centres undefined),29,-11%,-7%,i,3%,x
CC(=O)Nc1ccc(C(=O)Nc2ccc(S(=O)(=O)N3CCCCC3)cc2)cc1,-21,-14%,-9%,i,u,x
Cc1cc(NCCc2c[nH]c3ccccc23)ccc1Nc1cccnc1,-87*,x,x,x,x,x
CCCNC(=O)C1CCN(Cc2cc3ccccc3n2Cc2ccccc2)CC1,-19,-12%,-29%,-14%,x,x
O=C(C1CC1)N1CCc2cc(Br)cc(S(=O)(=O)NC3CCCCC3)c21,-15,x,24%,x,7.1µM*,-3%
O=C(Nc1cccc([N+](=O)[O-])c1)Nc1cccc([N+](=O)[O-])c1,u,u,u,u,u,-7%
N#Cc1cccc(-c2csc(C(O)c3ccc(F)cc3)n2)c1 (centres undefined),5,-17%,32%,i,x,x
Cc1ccc(-n2nnnc2SCC(=O)N2CCc3ccccc3C2)cc1,32,-11%,0%,-1%,u,-24%
O=C1Nc2c(Cl)cc(Cl)cc2C1=O,36,1%,-20%,u,16%,x
CCOc1ccccc1N(C)C(=O)Cn1nc(Cc2cccnc2)c2ccccc2c1=O,-72*,1%,-2%,-15%,x,x
COc1ccc(N(C(C)C(=O)N2CCCC2)S(C)(=O)=O)cc1 (centres undefined),-1,x,-11%,x,7%,-4%
CC(=O)CCc1oc2c([N+](=O)[O-])cccc2c1-c1ccc(C)o1,31,x,-26%,x,13µM*,-1%
Cn1cccc1C(=O)OCC(=O)N1CCc2ccccc2C1,-61*,-27%,29%,-15%,x,x
COc1ccc(C)cc1S(=O)(=O)NCC(c1ccco1)N1CCc2ccccc2C1 (centres undefined),5,-16%,57%,i,-21%,x
Cc1c(C)c2c(OCC(=O)N[C@@H](CC(C)C)C(=O)O)cc3c(c2oc1=O)CCC(C)(C)O3,-3,-10%,47%,0%,15%,3%
Cc1onc(-c2ccccc2)c1C(=O)O/N=C(\N)c1ccc([N+](=O)[O-])o1,-10,x,u,x,11µM*,-5%
